What all share (experiment): DAPPL (digital affinity profiling via proximity ligation, sequencing); 10 mM Tris-HCl pH 7.5, 50 mM NaCl, 1 mM DTT, 4% glycerol, room temperature, 30 min; GST-TFs on glutathione beads, 16-mer random dsDNA library, 0.1% formaldehyde crosslink after washing; high values mean tight binding
For one assay, the target named is T1, FLI1 (Homo sapiens, UniProt Q01543 1-452).
T1 sequence: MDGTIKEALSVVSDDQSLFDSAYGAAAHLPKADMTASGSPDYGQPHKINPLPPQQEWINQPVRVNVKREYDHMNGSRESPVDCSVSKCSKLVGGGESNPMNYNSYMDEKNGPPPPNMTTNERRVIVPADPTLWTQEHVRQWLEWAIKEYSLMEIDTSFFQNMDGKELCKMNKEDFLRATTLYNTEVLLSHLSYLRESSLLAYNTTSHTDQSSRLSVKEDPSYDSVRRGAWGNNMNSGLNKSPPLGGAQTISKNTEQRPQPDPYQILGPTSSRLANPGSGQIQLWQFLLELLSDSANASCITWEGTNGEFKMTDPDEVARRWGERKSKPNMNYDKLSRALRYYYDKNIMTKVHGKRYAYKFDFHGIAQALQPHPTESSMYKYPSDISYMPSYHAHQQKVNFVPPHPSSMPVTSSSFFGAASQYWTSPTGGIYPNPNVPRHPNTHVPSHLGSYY
The note with it: protein: recombinant; tags: N-terminal GST; dsDNA, one strand shown. The essentials: (§1)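 Binding signal is each hexamer's read frequency for a factor divided by its frequency in the tag-only sample. The factors were GST-fused human transcription factors from yeast, captured on glutathione beads, DNA-barcoded and pooled with that sample. Pools were incubated with 200 nmole of a random double-stranded 16-mer DNA library in Tris/NaCl/DTT/glycerol buffer at room temperature for 30 min, then washed, crosslinked with 0.1% formaldehyde, proximity-ligated with BsaI/T4 ligase (1 h, 37 °C), PCR-amplified and sequenced on an Illumina NextSeq500.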

A further assay deals with T2, ELK1 (Homo sapiens, UniProt P19419 1-428).
T2 sequence: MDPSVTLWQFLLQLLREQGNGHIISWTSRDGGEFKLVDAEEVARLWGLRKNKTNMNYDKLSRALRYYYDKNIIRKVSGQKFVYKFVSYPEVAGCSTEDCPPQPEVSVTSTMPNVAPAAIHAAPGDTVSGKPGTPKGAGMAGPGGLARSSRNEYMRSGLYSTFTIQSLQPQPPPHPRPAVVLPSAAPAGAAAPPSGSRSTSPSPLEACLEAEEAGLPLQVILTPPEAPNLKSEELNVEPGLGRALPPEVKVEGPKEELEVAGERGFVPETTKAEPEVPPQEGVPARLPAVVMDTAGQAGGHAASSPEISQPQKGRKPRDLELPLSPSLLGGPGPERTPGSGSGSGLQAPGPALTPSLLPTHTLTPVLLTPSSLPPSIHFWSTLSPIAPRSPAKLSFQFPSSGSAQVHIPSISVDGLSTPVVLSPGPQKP
Particulars: protein: recombinant; tags: N-terminal GST; dsDNA, one strand shown. A digest of the protocol: as §1

For another assay, the target named is T3, GABPA (Homo sapiens, UniProt Q06546 1-454).
T3 sequence: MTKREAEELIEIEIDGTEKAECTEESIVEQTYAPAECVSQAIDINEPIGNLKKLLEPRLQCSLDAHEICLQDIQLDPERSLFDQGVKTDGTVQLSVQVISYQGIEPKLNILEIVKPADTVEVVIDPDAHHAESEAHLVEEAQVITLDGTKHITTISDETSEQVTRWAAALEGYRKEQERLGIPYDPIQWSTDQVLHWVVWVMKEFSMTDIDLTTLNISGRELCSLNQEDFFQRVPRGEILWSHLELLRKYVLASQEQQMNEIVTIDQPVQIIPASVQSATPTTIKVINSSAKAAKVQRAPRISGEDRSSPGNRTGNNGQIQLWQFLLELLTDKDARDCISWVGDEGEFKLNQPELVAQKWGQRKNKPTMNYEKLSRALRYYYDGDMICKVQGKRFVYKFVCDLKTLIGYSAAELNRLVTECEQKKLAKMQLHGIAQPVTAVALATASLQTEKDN
Particulars: protein: recombinant; tags: N-terminal GST; dsDNA, one strand shown. A digest of the protocol: as §1

A further assay has as its target T4, ERG (Homo sapiens, UniProt P11308 1-479).
T4 sequence: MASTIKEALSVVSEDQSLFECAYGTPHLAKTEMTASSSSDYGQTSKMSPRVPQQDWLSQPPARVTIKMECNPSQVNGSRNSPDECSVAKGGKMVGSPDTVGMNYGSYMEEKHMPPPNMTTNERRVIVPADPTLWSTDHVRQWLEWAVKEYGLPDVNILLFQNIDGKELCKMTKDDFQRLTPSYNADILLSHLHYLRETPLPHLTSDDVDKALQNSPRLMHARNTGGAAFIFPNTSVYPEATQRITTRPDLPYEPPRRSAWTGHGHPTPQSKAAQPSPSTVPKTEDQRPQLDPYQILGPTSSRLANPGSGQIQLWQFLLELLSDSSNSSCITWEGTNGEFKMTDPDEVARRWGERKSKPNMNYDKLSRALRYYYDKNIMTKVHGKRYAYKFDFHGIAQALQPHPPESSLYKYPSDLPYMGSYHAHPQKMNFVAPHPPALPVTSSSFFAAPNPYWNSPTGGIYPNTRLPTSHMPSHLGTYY
Particulars: protein: recombinant; tags: N-terminal GST; dsDNA, one strand shown. The essentials:
as §1

Another assay addresses ELF1 (Homo sapiens, UniProt P32519 1-619). Particulars: protein: recombinant; tags: N-terminal GST; dsDNA, one strand shown. The essentials:
as §1

Another assay has as its target T5, EHF (Homo sapiens, UniProt Q9NZC4 1-300).
T5 sequence: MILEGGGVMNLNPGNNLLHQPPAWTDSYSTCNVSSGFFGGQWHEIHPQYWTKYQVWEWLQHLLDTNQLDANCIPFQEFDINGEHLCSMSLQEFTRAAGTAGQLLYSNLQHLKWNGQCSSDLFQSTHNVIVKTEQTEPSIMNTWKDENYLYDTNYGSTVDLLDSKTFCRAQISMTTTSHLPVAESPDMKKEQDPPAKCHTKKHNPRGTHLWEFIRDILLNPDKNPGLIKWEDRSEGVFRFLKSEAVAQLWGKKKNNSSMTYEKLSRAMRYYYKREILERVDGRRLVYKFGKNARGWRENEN
Particulars: protein: recombinant; tags: N-terminal GST; dsDNA, one strand shown. The essentials:
as §1

The next assay concerns the target SPI1 (Homo sapiens, UniProt P17947 1-270). Particulars: protein: recombinant; tags: N-terminal GST; dsDNA, one strand shown. A digest of the protocol: as §1
A further assay addresses SPIB (Homo sapiens, UniProt Q01892 1-262). Particulars: protein: recombinant; tags: N-terminal GST; dsDNA, one strand shown. The essentials: as §1
The next assay deals with T6, ELK3 (Homo sapiens, UniProt P41970 1-407).
T6 sequence: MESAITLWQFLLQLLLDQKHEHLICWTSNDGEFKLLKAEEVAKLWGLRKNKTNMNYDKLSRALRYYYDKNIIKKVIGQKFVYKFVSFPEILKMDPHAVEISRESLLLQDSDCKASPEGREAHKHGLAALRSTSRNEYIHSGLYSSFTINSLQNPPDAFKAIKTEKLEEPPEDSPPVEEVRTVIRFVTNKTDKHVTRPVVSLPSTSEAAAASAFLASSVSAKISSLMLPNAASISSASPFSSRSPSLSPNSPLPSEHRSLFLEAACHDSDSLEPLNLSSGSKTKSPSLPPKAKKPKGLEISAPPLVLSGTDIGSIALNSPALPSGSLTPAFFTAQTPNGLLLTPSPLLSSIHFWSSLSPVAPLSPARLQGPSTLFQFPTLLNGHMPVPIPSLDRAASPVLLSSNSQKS
The note with it: protein: recombinant; tags: N-terminal GST; dsDNA, one strand shown. The essentials: as §1

The target of a further assay is T7, FEV (Homo sapiens, UniProt Q99581 1-238).
T7 sequence: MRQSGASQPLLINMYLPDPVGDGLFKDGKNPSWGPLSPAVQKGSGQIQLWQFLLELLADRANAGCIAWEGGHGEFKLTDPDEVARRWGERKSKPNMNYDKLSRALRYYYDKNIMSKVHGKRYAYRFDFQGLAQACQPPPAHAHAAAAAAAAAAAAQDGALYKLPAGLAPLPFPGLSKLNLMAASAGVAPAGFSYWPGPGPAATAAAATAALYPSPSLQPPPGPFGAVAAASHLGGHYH
Particulars: protein: recombinant; tags: N-terminal GST; dsDNA, one strand shown. The essentials:
as §1

For another assay, the target named is ETV5 (Homo sapiens, UniProt P41161 1-510). Particulars: protein: recombinant; tags: N-terminal GST; dsDNA, one strand shown. The essentials: as §1
Chain of ETV5 (P41161 whole entry): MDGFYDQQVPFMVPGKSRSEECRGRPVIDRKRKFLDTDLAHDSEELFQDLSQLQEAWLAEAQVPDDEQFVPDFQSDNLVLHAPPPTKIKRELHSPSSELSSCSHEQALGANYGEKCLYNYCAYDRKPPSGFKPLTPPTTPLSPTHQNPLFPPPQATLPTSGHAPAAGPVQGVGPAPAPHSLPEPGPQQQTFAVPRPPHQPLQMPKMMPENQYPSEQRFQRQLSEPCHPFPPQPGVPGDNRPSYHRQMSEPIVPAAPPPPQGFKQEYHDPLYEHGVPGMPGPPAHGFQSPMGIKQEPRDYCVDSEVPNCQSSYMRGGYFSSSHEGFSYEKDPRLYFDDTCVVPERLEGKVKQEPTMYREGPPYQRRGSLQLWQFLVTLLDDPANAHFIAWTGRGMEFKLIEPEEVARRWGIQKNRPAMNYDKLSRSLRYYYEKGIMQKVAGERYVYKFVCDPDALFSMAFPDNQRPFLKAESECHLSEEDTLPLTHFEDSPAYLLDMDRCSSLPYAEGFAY
The next assay concerns the target HSF1 (Homo sapiens, UniProt Q00613 1-529). The note with it: protein: recombinant; tags: N-terminal GST; chain copies: 3; dsDNA, one strand shown. A digest of the protocol:
as §1

The next assay concerns the target T8, SPIC (Homo sapiens, UniProt Q8N5J4 1-248).
T8 sequence: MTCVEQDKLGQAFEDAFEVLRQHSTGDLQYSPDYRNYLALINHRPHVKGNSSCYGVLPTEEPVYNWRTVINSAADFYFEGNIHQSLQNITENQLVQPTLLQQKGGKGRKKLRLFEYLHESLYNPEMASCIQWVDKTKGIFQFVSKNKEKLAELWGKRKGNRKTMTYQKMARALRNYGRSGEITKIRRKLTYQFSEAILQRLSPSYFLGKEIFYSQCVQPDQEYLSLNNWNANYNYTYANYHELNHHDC
Particulars: protein: recombinant; tags: N-terminal GST; dsDNA, one strand shown. The essentials:
as §1

A further assay deals with ELF4 (Homo sapiens, UniProt Q99607 1-663). Particulars: protein: recombinant; tags: N-terminal GST; dsDNA, one strand shown. The essentials: as §1
Chain of ELF4 (Q99607 whole entry): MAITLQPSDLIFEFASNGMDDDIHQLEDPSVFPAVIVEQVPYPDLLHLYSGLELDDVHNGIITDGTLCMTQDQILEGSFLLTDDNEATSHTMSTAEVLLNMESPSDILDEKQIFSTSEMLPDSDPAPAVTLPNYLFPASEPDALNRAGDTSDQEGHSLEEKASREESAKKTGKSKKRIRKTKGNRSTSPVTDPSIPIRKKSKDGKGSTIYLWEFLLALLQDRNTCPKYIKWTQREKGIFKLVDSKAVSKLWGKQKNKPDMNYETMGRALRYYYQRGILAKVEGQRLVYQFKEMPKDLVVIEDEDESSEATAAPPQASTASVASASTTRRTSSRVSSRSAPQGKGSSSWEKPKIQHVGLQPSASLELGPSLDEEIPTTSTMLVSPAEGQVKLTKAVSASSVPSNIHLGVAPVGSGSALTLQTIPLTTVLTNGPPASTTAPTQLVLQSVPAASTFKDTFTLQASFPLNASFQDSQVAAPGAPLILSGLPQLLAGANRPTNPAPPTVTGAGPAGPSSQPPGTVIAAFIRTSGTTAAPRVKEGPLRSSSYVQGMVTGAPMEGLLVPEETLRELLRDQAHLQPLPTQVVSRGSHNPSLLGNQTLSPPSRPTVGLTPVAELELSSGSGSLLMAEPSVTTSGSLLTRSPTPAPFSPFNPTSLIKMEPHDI
A further assay has as its target T9, ELK4 (Homo sapiens, UniProt P28324-2 1-405).
T9 sequence: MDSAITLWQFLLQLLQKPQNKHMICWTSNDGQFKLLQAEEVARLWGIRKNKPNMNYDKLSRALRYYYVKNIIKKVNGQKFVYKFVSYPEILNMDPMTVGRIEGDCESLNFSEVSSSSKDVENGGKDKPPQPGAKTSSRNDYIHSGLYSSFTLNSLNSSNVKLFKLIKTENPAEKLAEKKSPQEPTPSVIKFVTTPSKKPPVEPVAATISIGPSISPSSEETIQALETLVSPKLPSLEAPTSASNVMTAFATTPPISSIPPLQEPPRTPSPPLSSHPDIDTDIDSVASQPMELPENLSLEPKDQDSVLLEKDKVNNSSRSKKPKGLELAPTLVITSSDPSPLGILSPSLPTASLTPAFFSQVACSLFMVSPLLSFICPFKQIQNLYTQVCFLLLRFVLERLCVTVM
Particulars: protein: recombinant; tags: N-terminal GST; dsDNA, one strand shown. A digest of the protocol:
as §1

The target of the next assay is T10, ETV2 (Homo sapiens, UniProt O00321 1-342).
T10 sequence: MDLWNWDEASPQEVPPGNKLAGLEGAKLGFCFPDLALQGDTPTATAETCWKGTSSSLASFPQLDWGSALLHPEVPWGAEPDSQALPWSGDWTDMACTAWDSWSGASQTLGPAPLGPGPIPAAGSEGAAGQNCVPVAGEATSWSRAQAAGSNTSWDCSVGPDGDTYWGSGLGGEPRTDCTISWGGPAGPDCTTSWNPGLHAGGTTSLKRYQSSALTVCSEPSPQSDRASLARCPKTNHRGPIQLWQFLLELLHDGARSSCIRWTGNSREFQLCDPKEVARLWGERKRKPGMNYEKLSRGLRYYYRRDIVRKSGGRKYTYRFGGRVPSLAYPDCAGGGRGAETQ
Particulars: protein: recombinant; tags: N-terminal GST; dsDNA, one strand shown. The essentials: as §1

A further assay has as its target T11, ELF3 (Homo sapiens, UniProt P78545 1-371).
T11 sequence: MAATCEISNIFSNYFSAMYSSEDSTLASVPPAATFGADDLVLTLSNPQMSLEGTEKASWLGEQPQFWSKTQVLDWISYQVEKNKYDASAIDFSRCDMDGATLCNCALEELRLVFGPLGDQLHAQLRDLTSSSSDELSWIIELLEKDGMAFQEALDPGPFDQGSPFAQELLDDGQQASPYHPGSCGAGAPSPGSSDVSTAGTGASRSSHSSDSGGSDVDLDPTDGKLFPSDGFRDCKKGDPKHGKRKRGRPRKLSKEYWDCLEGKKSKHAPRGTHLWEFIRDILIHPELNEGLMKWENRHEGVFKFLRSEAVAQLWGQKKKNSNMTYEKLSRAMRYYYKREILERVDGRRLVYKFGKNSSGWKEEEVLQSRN
Particulars: protein: recombinant; tags: N-terminal GST; dsDNA, one strand shown. A digest of the protocol: as §1

The next assay deals with CRX (Homo sapiens, UniProt O43186 1-299). Particulars: protein: recombinant; tags: N-terminal GST; dsDNA, one strand shown. The essentials: as §1
Chain of CRX (O43186 whole entry): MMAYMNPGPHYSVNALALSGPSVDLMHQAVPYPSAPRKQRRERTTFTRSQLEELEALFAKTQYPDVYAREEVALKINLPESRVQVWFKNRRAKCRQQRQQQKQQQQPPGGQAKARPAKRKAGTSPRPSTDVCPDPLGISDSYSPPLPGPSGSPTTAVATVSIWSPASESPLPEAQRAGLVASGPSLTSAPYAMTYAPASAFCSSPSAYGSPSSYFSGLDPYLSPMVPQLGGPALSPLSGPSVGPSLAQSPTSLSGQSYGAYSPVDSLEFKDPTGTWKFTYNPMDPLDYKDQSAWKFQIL
The target of the next assay is ETV1 (Homo sapiens, UniProt P50549 1-477). The note with it: protein: recombinant; tags: N-terminal GST; dsDNA, one strand shown. The essentials:
as §1

Chain of SPIB (Q01892 whole entry): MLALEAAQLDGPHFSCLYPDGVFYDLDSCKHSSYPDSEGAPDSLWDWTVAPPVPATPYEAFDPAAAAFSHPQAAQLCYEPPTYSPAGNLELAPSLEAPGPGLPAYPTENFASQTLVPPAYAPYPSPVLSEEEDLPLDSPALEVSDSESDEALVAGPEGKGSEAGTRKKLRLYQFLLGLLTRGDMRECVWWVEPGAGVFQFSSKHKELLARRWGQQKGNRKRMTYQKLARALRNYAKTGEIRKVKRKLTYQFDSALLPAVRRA
Chain of ELF1 (P32519 whole entry): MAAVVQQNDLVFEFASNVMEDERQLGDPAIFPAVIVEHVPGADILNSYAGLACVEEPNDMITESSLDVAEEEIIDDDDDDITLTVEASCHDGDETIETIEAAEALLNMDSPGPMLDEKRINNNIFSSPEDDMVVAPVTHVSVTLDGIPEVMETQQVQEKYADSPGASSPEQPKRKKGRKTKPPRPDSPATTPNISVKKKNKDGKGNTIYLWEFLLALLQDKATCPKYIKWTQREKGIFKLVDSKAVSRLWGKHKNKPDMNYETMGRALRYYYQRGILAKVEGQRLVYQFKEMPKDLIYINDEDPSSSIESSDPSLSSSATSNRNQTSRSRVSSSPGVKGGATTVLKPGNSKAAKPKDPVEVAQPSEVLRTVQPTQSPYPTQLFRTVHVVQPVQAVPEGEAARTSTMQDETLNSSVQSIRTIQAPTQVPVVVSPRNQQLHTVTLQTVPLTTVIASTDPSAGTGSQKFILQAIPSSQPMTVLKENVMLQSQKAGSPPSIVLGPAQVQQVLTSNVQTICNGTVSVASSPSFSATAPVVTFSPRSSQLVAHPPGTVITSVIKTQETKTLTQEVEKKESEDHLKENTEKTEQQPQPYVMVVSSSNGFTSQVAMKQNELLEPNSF
Chain of ETV1 (P50549 whole entry): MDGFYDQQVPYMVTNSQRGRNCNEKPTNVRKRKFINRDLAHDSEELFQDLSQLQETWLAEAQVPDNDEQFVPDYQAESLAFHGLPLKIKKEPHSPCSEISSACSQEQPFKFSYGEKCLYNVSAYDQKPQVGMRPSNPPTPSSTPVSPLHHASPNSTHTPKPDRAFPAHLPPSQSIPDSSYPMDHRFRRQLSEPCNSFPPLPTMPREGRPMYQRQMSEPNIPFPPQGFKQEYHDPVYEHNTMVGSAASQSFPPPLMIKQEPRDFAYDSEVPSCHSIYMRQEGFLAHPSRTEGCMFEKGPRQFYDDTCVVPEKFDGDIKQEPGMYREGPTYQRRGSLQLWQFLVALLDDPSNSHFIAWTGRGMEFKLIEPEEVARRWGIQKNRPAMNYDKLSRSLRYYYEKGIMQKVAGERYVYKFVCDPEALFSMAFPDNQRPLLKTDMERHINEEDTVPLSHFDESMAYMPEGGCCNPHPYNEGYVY
Chain of HSF1 (Q00613 whole entry): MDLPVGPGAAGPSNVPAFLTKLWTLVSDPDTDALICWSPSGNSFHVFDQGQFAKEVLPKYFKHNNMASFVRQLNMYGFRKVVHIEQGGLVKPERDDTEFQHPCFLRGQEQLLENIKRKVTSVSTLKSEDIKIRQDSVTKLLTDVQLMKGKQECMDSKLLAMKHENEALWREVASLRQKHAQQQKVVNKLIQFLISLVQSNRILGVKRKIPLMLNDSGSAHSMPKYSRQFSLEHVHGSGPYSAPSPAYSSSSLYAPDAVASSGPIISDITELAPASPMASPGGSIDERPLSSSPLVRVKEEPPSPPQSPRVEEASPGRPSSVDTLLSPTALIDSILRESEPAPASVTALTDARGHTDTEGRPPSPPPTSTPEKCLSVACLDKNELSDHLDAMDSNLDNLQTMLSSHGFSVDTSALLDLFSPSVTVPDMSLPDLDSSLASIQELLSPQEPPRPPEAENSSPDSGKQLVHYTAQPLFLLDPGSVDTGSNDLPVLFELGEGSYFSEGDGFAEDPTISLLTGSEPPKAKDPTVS

Take TTGATT: the binding signal was 1.48 fold enrichment (6-mer frequency, TF over GST control) with FLI1; 1.32 fold enrichment (6-mer frequency, TF over GST control) with ELK1; 1.31 fold enrichment (6-mer frequency, TF over GST control) with GABPA; 1.29 fold enrichment (6-mer frequency, TF over GST control) with ERG; 1.29 fold enrichment (6-mer frequency, TF over GST control) in the assay with ELF1; 1.26 fold enrichment (6-mer frequency, TF over GST control) with EHF. Also, the binding signal with SPI1 is 1.18 fold enrichment (6-mer frequency, TF over GST control); with SPIB, 1.26 fold enrichment (6-mer frequency, TF over GST control); in the assay with ELK3 it was 1.2 fold enrichment (6-mer frequency, TF over GST control); with FEV, 1.18 fold enrichment (6-mer frequency, TF over GST control); in the assay with ETV5 it was 1.14 fold enrichment (6-mer frequency, TF over GST control); in the assay with HSF1, 1.32 fold enrichment (6-mer frequency, TF over GST control). Further, the binding signal with SPIC was 1.35 fold enrichment (6-mer frequency, TF over GST control); with ELF4, 1.25 fold enrichment (6-mer frequency, TF over GST control); with ELK4, 1.29 fold enrichment (6-mer frequency, TF over GST control); in the assay with ETV2 it was 1.32 fold enrichment (6-mer frequency, TF over GST control); in the assay with ELF3, 1.25 fold enrichment (6-mer frequency, TF over GST control); in the assay with CRX, 1.48 fold enrichment (6-mer frequency, TF over GST control). Also, in the assay with ETV1, the binding signal is 1.27 fold enrichment (6-mer frequency, TF over GST control).

The record behind these values is paper PMC7862700, “An all-to-all approach to the identification of sequence-specific readers for epigenetic DNA modifications on cytosine”.
